Results taken from PubChem BioAssay (NCATS).
Records with an inconclusive call do not appear. Calls of active or inactive are those of the source. The call rests on the fitted dose curve; in most records, active means well fitted curve in the direction sought with a large enough effect; inconclusive means small, poorly fitted or top-dose-only effect, or another doubt; inactive means no such curve, though single readings can be large; an effect the other way counts as inactive or inconclusive.

Legend:
[1] = qHTS to identify inhibitors of the type 1 interferon - major histocompatibility complex class I in skeletal muscle: primary screen against the NCATS Mechanism Interrogation Plate v5.0 (MIPE) Libary (AID 1347411); further: nearly all actives have a fitted effect of over 65% in size
Procedure, shortened: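 HLA-B HiBit myoblasts, dexamethasone-free medium + 4 ng/ml IFN-b, 24 h compound, 11-pt 1:3 from 46 uM final. Readout: Nano-Glo HiBiT lytic luminescence after 10 min lysis, RT.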

[2] = target: Calcium and integrin-binding protein 1 (Homo sapiens) (UniProt Q99828); experiment: Primary qHTS for Identification of Calcium Integrin Binding Protein 1 (CIB1) Competitor (AID 1508620);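 further: GST tagged CIB1 binding a fluorescein labelled alphaIIb integrin peptide tracer; top concentration of the series differs between compounds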
Chain of Calcium and integrin-binding protein 1 (Homo sapiens) (Q99828 whole entry, looked up): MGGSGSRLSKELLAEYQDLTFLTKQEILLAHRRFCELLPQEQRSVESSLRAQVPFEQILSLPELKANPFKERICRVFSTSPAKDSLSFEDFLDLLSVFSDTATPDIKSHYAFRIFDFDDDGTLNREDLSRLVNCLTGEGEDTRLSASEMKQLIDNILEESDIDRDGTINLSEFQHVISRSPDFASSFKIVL
Procedure, shortened: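 Fluorescence polarization competition: GST-tagged CIB1 (1 uM final) preincubated with compound 15 min at room temperature, then FITC-labelled alphaIIb peptide (100 nM final) added. After 15 min at room temperature, polarization read at Ex 480/Em 540.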

[3] = target: Protein phosphatase 1D (Homo sapiens) (UniProt O15297); experiment: RapidFire Mass Spectrometry qHTS Assay for Modulators of WT P53-Induced Phosphatase 1 (WIP1) (AID 1347424); further: series mostly up to about 63 µM
Chain of Protein phosphatase 1D (Homo sapiens) (O15297 whole entry, looked up): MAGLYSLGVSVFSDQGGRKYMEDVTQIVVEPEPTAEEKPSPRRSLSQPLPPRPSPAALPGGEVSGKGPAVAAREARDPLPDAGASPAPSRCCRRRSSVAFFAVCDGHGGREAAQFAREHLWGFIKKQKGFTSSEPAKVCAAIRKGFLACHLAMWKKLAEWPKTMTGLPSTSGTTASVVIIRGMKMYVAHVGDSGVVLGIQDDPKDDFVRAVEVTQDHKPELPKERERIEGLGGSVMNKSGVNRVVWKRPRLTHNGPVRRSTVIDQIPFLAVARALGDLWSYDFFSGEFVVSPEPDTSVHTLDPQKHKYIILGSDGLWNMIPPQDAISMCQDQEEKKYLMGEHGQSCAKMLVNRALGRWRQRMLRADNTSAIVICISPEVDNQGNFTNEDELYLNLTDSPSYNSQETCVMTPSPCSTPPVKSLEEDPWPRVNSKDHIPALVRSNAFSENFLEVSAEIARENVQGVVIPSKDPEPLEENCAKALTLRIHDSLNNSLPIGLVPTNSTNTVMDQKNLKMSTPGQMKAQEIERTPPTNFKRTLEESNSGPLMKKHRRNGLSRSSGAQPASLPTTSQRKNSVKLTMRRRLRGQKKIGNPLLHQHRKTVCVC
Procedure, shortened: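 RapidFire MS readout of dephosphorylated VEPPL-S-QETFS product, with 1 uM isotope-labelled peptide standard. Reaction: 10 nM WIP1, 2 uM phosphopeptide substrate, 5 min, room temperature, after 1 h compound preincubation; stopped with 0.5% formic acid.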

[4] = target: Protein phosphatase 1D (Homo sapiens) (UniProt O15297); experiment: Rhodamine-PBP qHTS Assay for Modulators of WT P53-Induced Phosphatase 1 (WIP1) (AID 1347425)
Procedure, shortened: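 Read-out: Rhodamine-PBP fluorescence (ex 525/em 598 nm) for released Pi, read each minute for 11 min after adding 10 uM VEPPL-pS-QETFS; signal taken as f1 minus pre-substrate f0. Enzyme 5 nM WIP1 with 1 hr room-temperature compound preincubation.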

[5] = Primary qHTS for inhibitors of La Crosse Virus (LACV) - induced cell death in SH-SY5Y cells (AID 1508616);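 further: top concentration of the series differs between compounds; higher means more rescue of cells from virus-induced death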
Procedure, shortened: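 Cytopathicity rescue screen: compounds pinned onto SH-SY5Y cells, which are then infected with LACV (MOI 0.01) and held 6 days at 37C. Percent activity is scaled between infected DMSO control and uninfected DMSO control.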

Measured: Potency

O=C(O)[C@H](CC(=O)N1C[C@H]2CCCC[C@H]2C1)Cc1ccccc1
inactive: [1] | [2]

N=C1N=C(N)c2cc3ccccc3cc21
not listed: [1]
inactive: all other assays above

COc1ccnc2c1CCCCC2S(=O)c1nc2ccccc2[nH]1 (stereo unspecified)
inactive: [3] | [4]

O=C(Nc1ccc(C(=O)O)c(O)c1)c1ccccc1
not listed: [1]
inactive: all other assays above

Cc1c(N)c(=O)n(-c2ccccc2)n1C
not listed: [1]
inactive: all other assays above

COc1cc(CNC(=O)CCCC/C=C/C(C)C)ccc1O
inactive: [1] | [2]

CCCCCCCCCCCCCCCCCC(=O)O
inactive: [3] | [4] | [5]
